Reference: publication PMC5540273 (PLoS ONE, 2017)

Each compound was assayed on T1, TAK1. Settings: concentration: 1 μM, replicates: in singlicate; n = 1.
T1 construct: gene MAP3K7
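Further: KINOMEscan kinase panel screen.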

| Compound | %Inh [%] |
| --- | --- |
| c1ccc(Oc2ccc(Nc3ccnc4cc(-c5ccc(CNCCN6CCOCC6)o5)ccc34)cc2)nc1 [GW567145] | 0 |
| Cn1cc(-c2[nH]c3cc(NC(=O)[C@H](N)C4CCCCC4)cc4c3c2C=NNC4=O)cn1 | 52 |
| O=C(Nc1cccc(-c2nn3ccccc3c2-c2ccnc(Nc3cccc(F)c3)n2)c1)c1c(F)ccc(F)c1Cl [GSK357952] | 0 |
| Cc1ccc(C)c(NC(=O)NC2CCN(c3ccnc(Nc4ccc(F)cc4)n3)C2)c1 (stereo not shown) [GSK1379720] | 0 |
| O=C(Nc1n[nH]c2cc(-c3ccoc3)ccc12)C1CC1 [SB-738481] | 2 |
| COc1cccc(C(=O)Nc2cccc(Oc3ccc4nc(NC(=O)C5CC5)cn4n3)c2)c1 | 0 |
| Cc1ccc(S(=O)(=O)Nc2ccc(Nc3nccc(Nc4cccc5[nH]ncc45)n3)cc2)cc1 [GSK581271] | 0 |
| CN(C)Cc1ccc(-c2ccc3c(Nc4ccc(Oc5ccccn5)cc4)ccnc3c2)o1 [GW567148] | 23 |
| Nc1ncc(-c2ccc3nccc(-c4ccncc4)c3c2)cc1S(=O)(=O)N1CCOCC1 [GSK1627798] | 0 |
| CC(=O)Nc1nc2cnc(Nc3cc(NC(=O)c4cccc(C5(C#N)CC5)c4Cl)ccc3C)nc2s1 | 3 |
| Cl.Cl.NCC(NC(=O)c1cc(-c2ccccc2)c(-c2ccnc3[nH]ccc23)s1)c1ccccc1 (stereo not shown) [GSK1321561] | 35 |
| COc1cccc(C2=C(Nc3ccc(Cl)c(C(=O)O)c3)C(=O)NC2=O)c1 [SB-390769] | 0 |
| O=c1[nH]cc(-c2ccc(N3CCOCC3)cc2)c2sc(-c3cn[nH]c3)cc12 [GSK2276055] | 53 |
| Cn1cc(-c2ccc3c(c2)CCN3C(=O)Cc2cccc(F)c2)c2c(N)ncnc21 [GSK2603358] | 30 |
| CN1CCN(CCCNc2nccc(-c3c(-c4ccc(F)cc4)nn4cc(C(F)(F)F)ccc34)n2)CC1 [GW621581] | 0 |
| Cc1ccc(C(=O)Nc2ccc(Nc3ccnc4cc(-c5nccs5)ccc34)cc2O)cc1.Cl [GW494702] | 0 |
| CC(C)(C)c1ccc2nccc(Nc3cccc(O)c3)c2c1 [GW856795] | 23 |
| Nc1n[nH]c2cnc(-c3ccccc3)cc12 [SB-642124] | 0 |
| CCc1ccc(-c2ccc3c(c2)-c2c(cnn2C)S(=O)(=O)N3C)cc1 | 4 |

| Compound | %Inh [%] |
| --- | --- |
| O=C(Nc1n[nH]c2nc(-c3ccc(O)cc3)ccc12)C1CC1 [SB-710363] | 21 |
| CC(=O)N1CCN(c2ccc(Nc3nccc(-c4sc(C(C)C)nc4-c4cccc(NS(=O)(=O)c5cccc(Cl)c5)c4)n3)cn2)CC1 [GSK1660437] | 41 |
| c1ccc(-c2n[nH]cc2Nc2ccnc3ccccc23)nc1 [GW694077] | 91.6 |
| Oc1cc(Nc2ccnc3cc(I)ccc23)ccc1F [GW552771] | 0 |
| COc1ccc(Nc2nccc(N3CCC(NC(=O)Nc4cccc(OC)c4)C3)n2)cc1 (stereo not shown) [GSK1379742] | 0 |
| COc1cc(Nc2nccc(-c3c(-c4cccc(NC(=O)c5c(F)cccc5F)c4)nn4ccccc34)n2)cc(OC)c1OC [GSK323521] | 28 |
| c1ccc(-c2cnc3nccnn23)cc1 [AH20685] | 0 |
| C[C@@H](Oc1cc(-n2cnc3cc(-c4ccnc(NCCS(C)(=O)=O)c4)ccc32)sc1C(N)=O)c1ccccc1Cl [GSK907232] | 0 |
| COc1cc(Nc2ncc3c(C)nc(-c4cc5ccccc5[nH]4)n3n2)cc(OC)c1OC [GW869516] | 48 |
| Cl.c1ccc(-c2ccc3c(Nc4ccc5[nH]ncc5c4)ccnc3c2)nc1 [GW440137] | 0 |
| Cl.c1ccc(-c2ccc3c(Nc4ccc5[nH]ccc5c4)ccnc3c2)nc1 [GW440138] | 0 |
| Cl.NC(=O)c1cccc(Nc2nccc(Nc3ccc(Oc4c(Cl)cccc4Cl)c(Cl)c3)n2)c1 [GW659009] | 1 |
| O=C(Nc1ccccc1F)NC1CCN(c2ccnc(Nc3ccc(F)cc3)n2)CC1 [GSK1379800] | 0 |
| COc1ccc(-c2coc3ccc(-c4nnc(SCc5ccc(OC)c(C(F)(F)F)c5)o4)cc23)cc1 | 0 |
| Clc1ccc(-c2nn3ncccc3c2-c2ccnc(Nc3ccc4c(c3)OCCO4)n2)cc1 [GW829116] | 0 |
| CC(C)c1nc(-c2cccc(NS(=O)(=O)c3c(F)cccc3F)c2F)c(-c2ccnc(Nc3ccc(N4CCOCC4)nc3)n2)s1 [GSK2008607] | 76 |
| C[C@@H]1CC[C@@H](C(=O)Nc2ccccc2)CN1c1cc(-c2ccc3c(N)n[nH]c3c2)nc(N)n1 [GSK2286062] | 0 |
| COc1ccc(CNC(=O)NC2CCN(c3ccnc(Nc4ccc(F)cc4)n3)CC2)cc1 [GSK1379788] | 0 |
